Source: PubChem BioAssay AID624330 (Southern Research Specialized Biocontainment Screening …, 2012)
The campaign covered roughly 340,000 compounds. About 2,100 (0.62%) were called active.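 The calls were made as follows: active = first-screen hits whose inhibition reached a set limit at any dose in the follow-up dose series; inconclusive = inhibition above the set first-screen limit but never retested; inactive = the rest.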 Only a sample is shown. Measured potencies and affinities stand elsewhere.

Target: Rac GTPase-activating protein 1 (Homo sapiens) (UniProt Q9H0H5)
Test: MgcRacGAP GTPase-activating activity inhibitors, confirmation, biochemical, ADP Hunter fluorescence, primary and confirmatory (AID 624330);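 also: fluorescence reports GDP produced by GAP-driven GTP hydrolysis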
Conditions: MgcRacGAP-stimulated Rac1 GTP hydrolysis, at 30 µM, hits give high values, GST-tagged Rac1 F28L mutant substrate

Sequence of Rac GTPase-activating protein 1 (Homo sapiens) (Q9H0H5 whole entry, looked up): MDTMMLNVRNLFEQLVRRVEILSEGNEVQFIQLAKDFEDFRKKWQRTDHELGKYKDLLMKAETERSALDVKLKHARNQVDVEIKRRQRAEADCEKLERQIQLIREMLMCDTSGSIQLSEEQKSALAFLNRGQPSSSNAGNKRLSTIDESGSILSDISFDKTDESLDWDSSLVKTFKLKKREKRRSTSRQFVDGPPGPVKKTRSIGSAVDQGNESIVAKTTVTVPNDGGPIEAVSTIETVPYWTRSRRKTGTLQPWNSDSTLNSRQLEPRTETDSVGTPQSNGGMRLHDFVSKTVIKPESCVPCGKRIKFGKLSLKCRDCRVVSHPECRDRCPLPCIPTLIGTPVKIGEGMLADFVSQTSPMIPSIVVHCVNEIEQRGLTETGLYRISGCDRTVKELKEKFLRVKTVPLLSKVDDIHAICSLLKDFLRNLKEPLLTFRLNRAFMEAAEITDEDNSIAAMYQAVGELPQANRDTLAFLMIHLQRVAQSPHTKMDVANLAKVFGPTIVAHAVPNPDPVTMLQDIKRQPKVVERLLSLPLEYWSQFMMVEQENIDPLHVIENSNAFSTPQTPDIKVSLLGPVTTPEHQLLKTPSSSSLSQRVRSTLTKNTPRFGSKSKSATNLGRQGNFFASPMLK

Row | SMILES | inhibition
1 | COc1ccc(Cl)cc1NS(=O)(=O)N1CCOCC1 | 6.51% (inactive)
2 | COc1cc(OC)c(OC)cc1/C=N/NC(=O)CC1C(=O)NN=C1C (centres undefined) | 4.43% (inactive)
3 | COc1ccc(OC)c(/C=N/NC(=O)CC2C(=O)NN=C2C)c1 (centres undefined) | 3.85% (inactive)
4 | CC1C(=O)NN=C1C(=O)N/N=C/c1ccco1 (centres undefined) | 14.2% (inactive)
5 | CC1C(=O)NN=C1C(=O)N/N=C/c1cccs1 (centres undefined) | 17.2% (inactive)
6 | COc1ccc(/C=N\NC(=O)C2=NNC(=O)C2C)cc1 (centres undefined) | 13.9% (inactive)
7 | CC1C(=O)NN=C1C(=O)N/N=C\C(Br)=C\c1ccccc1 (centres undefined) | 20.2% (inactive)
8 | CCOC(=O)C1C(=O)NC(C(=O)OCC)(C(=O)OCC)C1C(C)CC (centres undefined) | 6.57% (inactive)
9 | CC1CCCC(NC(=O)COC(=O)/C=C/c2ccco2)C1C (centres undefined) | 2.8% (inactive)
10 | CNCCCOc1cccc(OC(C)C)c1 | 16.9% (inactive)
11 | CCc1ccccc1N(C(=O)c1ccco1)C(C(=O)NC1CCCC1)c1cccnc1 (centres undefined) | 4.45% (inactive)
12 | CN(CC(=O)NCC1CCCO1)S(=O)(=O)c1ccc(Br)cc1 (centres undefined) | 7.12% (inactive)
13 | C/C(N)=C(/C#N)C(=O)COC(=O)C1CCN(S(=O)(=O)c2cccs2)CC1 | -1.72% (inactive)
14 | CC(=O)Nc1ccc(C(=O)N2CCc3cc4c(cc3C2C)OCCCO4)cc1 (centres undefined) | 1.24% (inactive)
15 | COC(=O)C[C@H]1C[C@@H]2c3cc(NC(=O)Nc4ccc(F)cc4)ccc3O[C@@H]2[C@@H](CO)O1 | 7.07% (inactive)
16 | O=c1[nH]n(-c2ccccc2)c(=O)c2ccccc12 | -1.66% (inactive)
17 | O=c1ccc(=O)n(-c2ccccc2)[nH]1 | 2.41% (inactive)

Row | SMILES | inhibition
18 | O=C(O)CSCC(=O)Nc1ccc(C(=O)O)cc1 | 7.72% (inactive)
19 | COc1cc(CNCCO)ccc1OCCc1ccccc1 | 5.16% (inactive)
20 | O=C(O)c1ccccc1Nc1ccccc1C(=O)O | 2% (inactive)
21 | COc1cccc(Nc2ccccc2C(=O)O)c1 | 7.48% (inactive)
22 | CC(Oc1ccccc1)C(=O)Nc1cccc(F)c1 (centres undefined) | 3.1% (inactive)
23 | Cc1cc(N)cc(C)c1-c1c(Br)cc(N)cc1Br | 10.2% (inactive)
24 | Cc1cc(C)cc(N)c1 | 6.83% (inactive)
25 | O=C(CCC(=O)OCc1cccc([N+](=O)[O-])c1)Nc1ccccc1Cl | 2.82% (inactive)
26 | COc1ccc(C(=O)NCCc2nnc3ccc(SCC(=O)NCc4ccc(F)cc4)nn23)cc1 | -0.6% (inactive)
27 | Cc1onc(-c2ccccc2Cl)c1C(=O)NNC(=O)c1nn(C)cc1Cl | 1.82% (inactive)
28 | O=C(c1cc(COc2ccc(F)c(F)c2)on1)N1CCN(C/C=C/c2ccccc2)CC1 | -6.39% (inactive)
29 | Nc1nc(N)c2cc(Sc3ccc(Cl)cc3)ccc2n1 | 11.7% (inactive)
30 | Nc1nc(N)c2cc(Sc3cccc(C(F)(F)F)c3)ccc2n1 | 5.58% (inactive)
31 | Cc1nc(Cc2nnc(SCC(=O)N3CCN(c4ccccc4)CC3)o2)cs1 | 5.08% (inactive)
32 | Cc1nc(Cc2nnc(SCC(=O)N3CCN(c4ccc(F)cc4)CC3)o2)cs1 | 0.95% (inactive)
33 | CC(=O)Nc1nc(=S)ss1 | 12.7% (inactive)
34 | CC(C)(C)C(=O)Nc1nc(=S)ss1 | 11.6% (inactive)
